The supplement of paper PMC9942566
± gives the standard deviation of the averaged measurements.

Each molecule was assayed on Serratia marcescens K904 PosmB-luxCDABE reporter (pMQ747) (assay: PosmB-lux reporter fold induction (RLU/OD600 relative to no-compound control), highest over Biolog concentrations; higher = stronger Rcs reporter activation). Details: Biolog plate: PM13; well positions: A9-12; wild type K904; 4 h.
Description: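 Serratia marcescens K904 (wild type) or its isogenic ΔrcsB mutant, carrying the Rcs-dependent PosmB-luxCDABE reporter plasmid pMQ747, was grown in LB at OD600 0.1 in Biolog Phenotype MicroArray plates PM11-20 for 4 h at 30-32°C. Each compound is present at 3-4 proprietary concentrations (not stated); per the Fig. S1 legend the value given is the highest fold over those wells. Three independent trials.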

SMILES	PosmB-lux reporter fold induction
[Cl][Ni][Cl] [Nickel chloride]	1.33 ± 0.21

Same assay, conditions: Biolog plate: PM14; well positions: B9-12; wild type K904; 4 h

SMILES	PosmB-lux reporter fold induction
O=[As]([O-])([O-])[O-].[Na+].[Na+].[Na+] [Sodium arsenate]	2.1 ± 0.74
